# PostGolgi yeast = phenotypic screen on post-Golgi transport, primary screen | 0.9% of 98,000 active | inhibition, % at 10 µM | AID 739, 2007 | post-Golgi transport phenotypic cell assay;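 note: yeast cells grown in 1536-well plates; yeast grown about 18 h at 30C before absorbance read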
# PostGolgi ctrl = growth inhibition of yeast control strain, primary screen, counter-screen for post-Golgi transport modulator project; efflux-deficient yeast background strain, growth absorbance A615, 16 h; inhibition, % at 10 µM; 5% of 98,000 active
# Measles CPE = compounds protecting cells from measles virus cytopathic effect, primary screen, measles RdRp inhibitor project, single point, MLSMR library, absorbance; 1.5% of 140,000 active; protection (pct of control), % at 4 µM; Measles virus-infected cells, CPE protection; in the data active = protection mostly above about 24%, no sharp cut-off; inactive = mostly below about 26%
# MT1-MMP txn act = MT1-MMP promoter reporter activation – cell-based, luciferase luminescence, primary screen | HT1080 MT1-MMP promoter luciferase reporter, overnight; stronger effect = higher value | 0.16% of 86,000 active | activation factor at 10 µM;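 active = activation factor of at least 2 for MT1-MMP transcription at 10 µM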
# * = called active by the depositor; . = no result given. Sampled rows, rich in hits. Any-hit rate of the full collection: about 5.3%. Cut-off read from the data, not from the text of the source, unless noted: active = inhibition above about 30%; inactive = the rest.
SMILES,PostGolgi yeast,PostGolgi ctrl,Measles CPE,MT1-MMP txn act
CN1c2ccccc2C(C)(C)C12CC(c1cccc(S(=O)(=O)N3CCCC3)c1)=NO2 (centres undefined),.,.,53.8*,.
COc1ccc(C(=O)c2ccc(N3CCN(C(=O)c4ccc(F)cc4)CC3)c(F)c2)cc1Br,-4.5,26.1,56.5*,1.1
COc1ccc(NCc2nnc(SCC(=O)c3ccc(OC)cc3)o2)cc1,-10.2,15.7,37.6*,1.3
COc1ccc(OC)c2c1sc(=NC(=O)c1cccc(N3C(=O)CCC3=O)c1)n2C,-11.3,30.6*,23.4,.
COCCn1c(=O)[nH]c2cc(C(=O)NCCc3ccc(OC)c(OC)c3)ccc2c1=O,-2.2,34.0*,6.7,1.1
FC(F)(F)c1ccc(C2[C@H]3CN(CC4CCCCC4)[C@H](c4ccccc4)C34CC2(c2ccccc2)C4)cc1 (some centres undefined),.,.,.,1.1
Cc1ccc(S(=O)(=O)NC(=O)NCc2ccccc2)cc1,7.1,0.8,12.9,.
N#C/C(=N\Nc1ccccc1F)C(=N)N1CCCCC1,.,.,14.6,2*
Cc1nc(NC(=S)NC(=O)COc2ccccc2Cl)ccc1Br,.,.,5.7,.
O=C(CSc1nnc(Cc2cccs2)n1Cc1ccco1)Nc1cc(Cl)cc(Cl)c1,-16.0,35.0*,2.8,1
O=C(CCCOc1ccc(Cl)cc1Cl)Nc1ccncc1,24.8,61.5*,30.8,1.5
NS(=O)(=O)c1ccc(NC(=O)CSc2nnc(Cc3cccs3)n2-c2ccccc2)cc1,-8.2,34.3*,15.5,1
O=C1NC2(Nc3ccccc31)C(=O)Nc1ccccc12 (centres undefined),43.9*,13.6,27.5,1.4
Cc1ccc(C(=O)c2coc3c2C(=O)C(=O)c2ccccc2-3)cc1,80.6*,70.5*,6.8,.
Cc1ccc(NC2=CC(=O)CC(C)(C)C2)c(N)c1,-2.9,37.7*,4.9,1
N#CC1=C(N)N2C(=C(C#N)C13CCN(Cc1ccccc1)CC3)Nc1ccccc12,-20.1,30.2*,2.5,1.3
CC(Oc1ccccc1F)C(=O)Nc1ccc2ccccc2c1 (centres undefined),.,.,3.6,2*
O=C(NCc1ccccn1)c1cc(-c2ccccc2)nc2ccccc12,.,.,11.0,.
CCOC(=O)N1CCC(NC(=O)C2CCN(S(=O)(=O)c3cccc4cccnc34)CC2)CC1,1.8,5.0,15.5,1.1
O=C(CCCOc1ccc(Cl)cc1Cl)N/N=C/c1cccc([N+](=O)[O-])c1,.,.,11.9,.
O=S(=O)(NC1CCCCC1)c1cccc(-c2nnc(-c3ccccc3)o2)c1,17.2,31.5*,9.0,1.1
Cc1[nH]nc(-c2ccc(O)c(C)c2O)c1-c1cnn(-c2ccccc2)c1,-11.3,8.4,2.5,0.9
CC(C)(C)NC(=O)COC(=O)CNC(=O)c1cc(Cl)cc([N+](=O)[O-])c1,.,.,17.9,.
Cc1ccc(-c2nnc(-n3ncc(C#N)c3N)c3ccccc23)cc1C,.,.,30.2,.
Cc1cc(Cl)cc(C)c1OCCCCN1CCOCC1,34.9*,-1.7,18.9,1.2
SMILES,PostGolgi yeast,PostGolgi ctrl,Measles CPE,MT1-MMP txn act
O=C(COc1ccc(/C=N/NC(=O)c2ccccc2)cc1)Nc1ccc([N+](=O)[O-])cc1,-6.3,34.3*,4.5,.
O=C(CSc1n[nH]c(-c2cc(Cl)ccc2Cl)n1)NCCN1C(=O)CSC1=O,.,.,1.8,.
COC(=O)c1cc(OC)c(OC)cc1NC(=O)CSc1nnnn1Cc1ccccc1,-6.3,38.2*,12.7,1.1
O=C(CSC(=S)N1CCOCC1)N1N=CCC1c1ccccc1 (centres undefined),1.9,-0.6,35.4*,1.2
CCOc1ccc(-n2c(SCc3ccc([N+](=O)[O-])cc3)nnc2-c2ccc(OC)cc2)cc1,.,.,12.9,.
C=CCSc1nnc(-c2ccncc2)n1-c1ccc(OCC)cc1,4.6,31.4*,2.5,.
O=C1C2C(c3ccccc3)C=CC(c3ccccc3)C2C(=O)N1c1cccnc1 (centres undefined),.,.,6.2,.
Cc1ccc(C(=O)N2CCN(c3ncccn3)CC2)cc1S(=O)(=O)N1CCCCC1,.,.,16.2,.
O=C(c1ccccc1)N1CCCCCC1,.,.,2.0,.
Fc1ccc(Cn2nnc(-c3ccc(CN4CCOCC4)cc3)n2)cc1,89.3*,30.5*,14.7,1.1
CCCn1c(Cc2ccccc2)nnc1SCC(=O)N1CCOCC1,6.4,30.1*,3.4,1
CC(C)NC(=O)c1onc(CSc2cccc(F)c2)c1C(=O)O,15.1,-4.3,12.5,.
COC(=O)CSc1nc2ccccc2nc1SCC(=O)OC,0.3,3.8,5.1,1.3
Cc1c(C(=O)N/N=C/c2ccccc2)sc(=S)n1C,7.3,38.2*,7.1,.
CCOC(=O)c1sc(NC(=O)CSc2n[nH]c(CC(C)C)n2)nc1C,.,.,21.1,.
NC(=O)CC1(CC(=O)O)CCCCC1,-1.8,-4.0,68.0*,1.2
Cc1ccc(-c2csc3ncnc(Sc4nnc(CN5CCCCCC5=O)o4)c23)cc1,-4.9,19.7,3.9,.
O=C(NCc1ccncc1)c1nnc(Cc2c(F)cccc2Cl)o1,2.6,30.7*,4.7,1.1
COc1ccc(-c2ccnc3nc(N4CCN(c5ccccc5)CC4)nn23)cc1,-1.7,53.3*,9.4,.
COc1ccccc1CC(=O)O/N=C(\N)Cc1cccc2ccccc12,-3.3,30.2*,4.1,.
COc1ccc(Cn2c(=S)[nH]c3ccsc3c2=O)cc1,.,.,-2.8,.
Cc1ccc(NC(=O)c2cccc3c2C(=O)N(C2CCCCC2)C3)cc1,9.8,44.0*,9.3,.
CN1/C(=C\C(=O)c2cccc(S(=O)(=O)N3CCCCC3)c2)C(C)(C)c2ccccc21,.,.,4.2,.
CCOC(=O)N1CCC(N(CCOC)C(=O)Nc2ccc(Cl)c(Cl)c2)CC1,-2.8,64.2*,4.4,1
Cc1ccc(-c2cc3cccc[n+]3cc2-c2ccc(C)cc2)cc1,.,.,6.5,.
SMILES,PostGolgi yeast,PostGolgi ctrl,Measles CPE,MT1-MMP txn act
COc1nc(N(CC(N)=O)S(=O)(=O)c2ccccc2)nc(C)c1Cl,.,.,28.9*,1.1
CCC1CCc2c(sc(NC(=O)c3ccoc3C)c2C(N)=O)C1 (centres undefined),-1.1,30.3*,4.4,1.6
CCOc1cc(C2C(C(=O)OC(C)C)=C(C)N=C3SCCC(=O)N32)ccc1OC(C)=O (centres undefined),-1.4,38.7*,6.0,1.1
O=C(Cc1ccccc1I)Nc1ccccc1,.,.,.,1.1
Cc1ccc2c(c1)c1ncnc(N3CCN(c4ccccc4)CC3)c1n2C,17.4,52.6*,1.9,1.1
CCOC(=O)c1c(/N=C/c2cccc([N+](=O)[O-])c2O)sc(C)c1C,.,.,16.4,.
O=C(NCc1ccccc1)NS(=O)(=O)c1ccccc1Cl,30.4*,-3.9,24.9,0.9
CCCCCc1ccc(-c2ccc(=O)[nH]n2)cc1,-6.0,30.7*,20.9,1.4
Brc1ccc(-c2nnc3ccc(Nc4ccccc4)nn23)cc1,.,.,6.6,.
CCC(=O)N(Cc1ccco1)C1CC(=O)N(c2ccccc2)C1=O (centres undefined),.,.,12.5,.
COc1ccc(S(=O)(=O)NCCSCc2ccccc2C)cc1Br,-0.6,35.9*,21.6,.
